A selection: hits, their analogues and other compounds. The true share with any hit is near 2.2%.
IEC-6 cytotox: counter-screen for KLF5 inhibitors: cytotoxicity in IEC-6 cells; inhibition, % at 5 µM; IEC-6 cytotoxicity, luminescence viability; actives 0.78% (n = 290,000); in the data active means inhibition above about 22%;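 further: 0% = plate median of test compound wells and 100% = cytotoxic reference compound wells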
aSyn UTR inh: MLPCN primary screen, SNCA 5' untranslated region; AID 1813; actives 0.82% (n = 300,000); inhibition, % (tested at 7.5 µM); alpha-synuclein 5'UTR reporter, inhibitor activity; in the data active means inhibition above about 60%;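 further: H4 neuroglioblastoma cells stably carrying SNCA 5'UTR luciferase fusion; 0% = DMSO wells and 100% = positive control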
KLF5 inh: inhibitors of KLF5 expression; DLD-1 KLF5 promoter-luciferase reporter, luminescence; inhibition, % at 5 µM; actives 0.23% (n = 290,000); AID 1700;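 active means inhibition above a per-plate limit of that plate's mean compound inhibition plus 3 SD, cut at about 60% in these data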;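 further: 0% = DMSO wells and 100% = LY294002 at 200 µM; higher means less KLF5 promoter-driven luciferase light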
Ba/F3 V617F tox: lowers viability of Ba/F3 cells expressing EpoR and JAK2V617F; AID 1446; ATP luminescence; inhibition, % at 5.6 µM; actives 1.1% (n = 220,000);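 active means inhibition above the campaign mean plus 3 SD over all tested compounds, cut at about 24% in these data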;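 further: cytokine-independent growth of Ba/F3 cells driven by EpoR plus mutant JAK2; 0% = DMSO-treated cells and 100% = JAK inhibitor I control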
BaF3 parental: reduces parental Ba/F3 cell viability, JAK2V617F counter-screen | CellTiter-Glo ATP luminescence | actives 1.1% (n = 220,000) | inhibition, % at 5.6 µM;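 active means inhibition above a per-campaign cutoff, the mean inhibition of all tested compounds plus 3 SD, cut at about 27% in these data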;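 further: 0% = DMSO wells and 100% = JAK Inhibitor I control wells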
APP 5UTR inh: APP translation inhibition. SH-SY5Y APP 5'UTR-luciferase reporter, luminescence. inhibition, % at 2 µM. actives 0.82% (n = 190,000). AID 1285;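 active means inhibition above a set limit, derived from the sample mean plus 3 SD, cut at about 45% in these data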
The depositor's hits bear a star; . = not tested or not shown.

SMILES	IEC-6 cytotox	aSyn UTR inh	KLF5 inh	Ba/F3 V617F tox	BaF3 parental	APP 5UTR inh
NC(=S)Nc1cccc(O)c1	0.9	11.8	-46.4	-1.5	-5.5	.
CN1/C(=C\C(=S)Nc2ccccc2)C(C)(C)c2ccccc21	3.3	-53.2	-8.4	43.4*	46.4*	10.9
O=S(=O)(c1ccc(NC(=S)NCc2cccnc2)cc1)N1CCCCC1	4.2	86.4*	14.5	18.7	-6.6	.
O=[N+]([O-])/C=C1\C=CC=CN1Cc1ccc(Cl)cc1	-0.6	9.1	12.3	.	.	.
O=C(N/N=C/c1cc(Cl)ccc1O)c1ccc(Br)cc1	11.4	.	19.2	2.2	6.7	56.4*
CC(=O)NNC(=O)c1[nH]c2ccc(Cl)cc2c1-c1ccccc1	-4.5	11.9	-8.5	-1.2	-0.8	.
Cc1nc2ccccc2n1-c1nc(-c2ccco2)cc(C(F)(F)F)n1	-2.4	90.4*	-2.4	2.2	7.5	37.5
CCC(C(=O)Nc1ccc2c(c1)OCCO2)n1c(=O)[nH]c2ccccc2c1=O (stereo unspecified)	-1.4	-24.5	-5.6	.	.	.
N#Cc1c(-c2ccccc2)nc(-c2ccncc2)[nH]c1=O	0.1	-11.4	-16.4	-0.8	7.3	68.7*
C#CC[N+](CC)(CC)CC#Cc1ccccc1	0.7	-7.1	7.0	59.1*	62.2*	.
CCCN(C(=O)COC(=O)c1[nH]c(C)c(C(=O)OC)c1C)c1c(N)n(Cc2ccccc2)c(=O)[nH]c1=O	.	12.5	.	.	.	.
CSCCOC(=O)C1=C(C)NC(=O)NC1c1ccc2c(c1)OCO2 (stereo unspecified)	5.3	8.9	-8.2	.	.	.
Cc1[nH]c2ccccc2c1-c1nc2ccccc2[nH]1	4.4	-78.5	-6.5	11.0	29.7*	7.4
Cc1ccc(Cl)cc1N1CCN(c2cccc[n+]2C)CC1	0.2	-15.4	-9.8	82.4*	64.6*	4.4
CN1/C(=C\C(=O)c2ccco2)C(C)(C)c2ccccc21	8.6	4.0	-6.1	72.3*	64.8*	-8.2
O=C(NCCCN1CCCC1=O)Nc1ccccc1F	4.4	-19.9	-5.8	.	.	.
CC(=O)c1cccc(NC(=O)CCC(=O)Oc2ccc(C)cc2)c1	3.4	-0.2	3.4	.	.	.
CCOc1ccc(N(C)S(=O)(=O)c2cc(-c3cc(C)no3)ccc2C(C)C)cc1	1.1	-12.6	-15.6	.	.	.
O=[N+]([O-])c1ccc(Nc2nc(N/N=C/c3cccc(F)c3)nc(N3CCCC3)n2)cc1	-5.4	-27.6	-2.8	-2.8	8.1	24.7
CC1CCN(c2ccc(-c3ccc(NC(=O)C(F)(F)F)cc3)nn2)CC1	11.3	71.0*	39.8	.	.	.
Cc1ccc(Nc2nc(N)nc(CN3CCC(C)CC3)n2)c(C)c1	5.5	-19.3	-8.8	-2.0	88.9*	-15.9
CCC(=O)C1CCCN(C(=O)CCc2nnc(C3(c4ccc(Cl)cc4)CCC3)o2)C1 (stereo unspecified)	6.9	-62.1	-71.3	.	.	.
CCOC(=O)c1ccc2c(c1)n(CC)c(C)[n+]2CC	6.6	-20.8	-1.5	20.1	36.5*	5.1
Cc1ccc(C(=O)COC(=O)c2ccc(O)cc2)cc1	4.5	-182.3	-89.4	-1.0	4.6	-148.7
O=S(=O)(NC(=NCc1ccccc1)c1ccc(F)cc1)c1ccc(Cl)cc1	7.4	21.6	-21.6	2.6	7.4	-19.1
SMILES	IEC-6 cytotox	aSyn UTR inh	KLF5 inh	Ba/F3 V617F tox	BaF3 parental	APP 5UTR inh
CCOc1ccccc1C1CC(=O)Nc2cc(OC)c(OC)c(OC)c21 (stereo unspecified)	-4.3	26.8	-48.5	-0.6	1.8	-5.3
COc1ccc2cc(C(=O)N3CCN(c4ccc(F)cc4)CC3)[nH]c2c1	1.6	-39.0	-46.0	.	.	.
CCN(CC)c1ccc(NC(=O)CCCCC(=O)Nc2ccc(N(CC)CC)cc2)cc1	.	62.8*	.	.	.	.
Cc1cccc(OCC(=O)NCC(=O)N/N=C/c2c(C)[nH]c3ccccc23)c1	-5.3	2.9	-19.1	-2.3	-6.4	.
Cc1ccc(NC(=S)NC(=O)c2cncc(Br)c2)cc1Cl	.	-21.0	.	.	.	.
CC(C)c1ccc(CNC(=O)C2CCCN2S(=O)(=O)c2ccccc2)cc1 (stereo unspecified)	3.8	2.0	-3.2	.	.	.
C=C1[C@@H](C)C2[C@H](Cc3ccccc3)NC(=O)[C@]23OC(=O)CC[C@H](O)CCC[C@H](C)C/C=C/[C@H]3[C@@H]1O (stereo partly specified)	.	80.4*	.	.	.	.
C/C(=N\NC(=O)COc1ccccc1-c1ccccc1)c1ccccn1	12.4	114.0*	27.6	1.4	5.0	62.0*
Cc1ccc(C)c(Nc2c([N+](=O)[O-])cc(C(=O)N3CC(=O)Nc4ccccc43)cc2[N+](=O)[O-])c1	2.6	77.6*	-2.0	-2.3	2.1	3.0
O=C(Nc1ccc(OCC(F)(F)C(F)F)c(C(F)(F)F)c1)c1ccccc1O	2.3	41.8	4.3	47.6*	86.6*	-8.6
O=C(NCCc1csc(-c2cccnc2)n1)c1ccco1	4.3	13.3	-27.2	-3.9	96.2*	3.4
Cc1cccc2cc(C#N)c(SCC#N)nc12	0.5	84.9*	-7.8	0.5	2.6	-9.9
CC1CCc2c(sc(NC(=O)CSc3ncn[nH]3)c2C#N)C1 (stereo unspecified)	6.6	90.5*	39.2	-2.0	7.5	.
Cc1sc2ncnc(NC3CCN(Cc4ccccc4)CC3)c2c1C	16.3	-25.6	-7.4	32.5*	33.9*	4.5
CSc1ccc(C2NN=C(c3ccccc3)S2)cc1 (stereo unspecified)	.	67.6*	.	.	.	.
Cc1ccc(S(=O)(=O)Nc2cccc(C(=O)NCC3CCCO3)c2)cc1F (stereo unspecified)	.	12.0	.	.	.	.
CCc1ccccc1NC(=O)C1(S(=O)(=O)c2ccc(C)cc2)CC1	-1.6	7.3	4.8	.	.	.
CCOC(=O)C(=Cc1c[nH]c2ccc(S(=O)(=O)N(C)C)cc12)C(=O)OCC	1.9	-13.2	-6.4	-1.5	-2.8	.
C/C(=N\NC(=O)C(C)n1nc(C)c([N+](=O)[O-])c1C)c1ccccc1O (stereo unspecified)	3.5	77.8*	-53.6	0.7	8.0	41.8
COc1cc(S(=O)(=O)N2CC(=O)Nc3ccccc32)ccc1NC(C)=O	0.7	7.4	-2.8	.	.	.
CC(C)c1onc(C(=O)Nc2sc3c(c2C#N)CCC3)c1[N+](=O)[O-]	1.5	-41.8	-20.7	-2.8	0.1	5.9
CN1CCN(C2Cc3cc(Cl)ccc3Sc3cc(F)ccc32)CC1 (stereo unspecified)	.	100.8*	.	.	.	.
COc1cc2ncnc(Nc3cccc(Cl)c3)c2cc1OC	21.3	.	-32.4	1.9	-1.2	.
O=C(COC(=O)c1ccco1)Nc1nnc(-c2ccccc2)o1	.	-5.9	.	.	.	.
CC(C)CC(=O)NC(=S)NNC(=O)c1ccc([N+](=O)[O-])cc1	-0.6	0.6	-22.8	-4.1	6.7	-8.2
